The source of these data is PubChem BioAssay (NCATS).

“And” between values parts separate entries of the source, which are not always exact repeats. Equal values may be shown once. Records with an inconclusive call do not appear. The source made the active and inactive calls. Unless noted, the call rests on the fitted dose curve; in most records, active means well fitted curve in the direction sought with a large enough effect; inconclusive means small, poorly fitted or top-dose-only effect, or another doubt; inactive means no such curve, though single readings can be large; an effect the other way counts as inactive or inconclusive.

Assay [1] can be described thus: qHTS for compounds that reverse cellular toxicity of Amyloid beta (A-beta) peptide in yeast: LOPAC Validation Assay (AID 720559).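 Further: plate controls were DMSO for no effect and equimolar ferric chloride plus clioquinol rescue for full effect.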 In short, it runs like this: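 Medium dispensed, compounds pinned, A-beta yeast suspension added; plates held at 30 C for 48 hr; absorbance measured at 600 nm to gauge growth; values scaled between DMSO and FeCl3/clioquinol (equimolar) controls.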
Background: qHTS replaces the single test concentration by a dilution series.

Assay [2] is described as follows: qHTS for Activators of Parkin Expression: LOPAC Validation Assay (NLuc Reporter) (AID 720572). In short, it runs like this:
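NLuc signal, read 10 min after reagent and following a prior FLuc read, is normalized to DMSO (0) and positive controls (100%). Cells: neuronal Parkin-promoter coincidence reporter line; compounds tested 7-point, 24 h, 37 C, 5% CO2.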

Assay [3] in a line: qHTS for Activators of Parkin Expression: LOPAC Validation Assay (FLuc Reporter) (AID 720573). In short, it runs like this:
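Cells seeded, 24 h; compounds pinned, 7-pt dose response; 24 h at 37 C/5% CO2; volume reduced; FLuc reagent 10 min RT; luminescence read. Normalization: DMSO = 0, positive control = 100%.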

The nature of assay [4]: qHTS assay for small molecule agonists of the antioxidant response element (ARE) signaling pathway measured by Nrf2-dependant transcriptional activity (AID 720636; active means well fitted curve in the direction sought with a large enough effect in the repeat runs; an effect the other way counts as inactive or inconclusive;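 further: HepG2 cells with an ARE-driven luciferase reporter; % of control where 0% means no effect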). In short, it runs like this:
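Attachment 6 hr at 37 C, then compound versus DMSO vehicle for 16 hr in ARE-luc HepG2 cells (1% dialyzed FBS); luminescence recorded 30 min after ONE-Glo addition at room temperature.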

A short description of assay [5]: qHTS assay for small molecule antagonists of the retinoid-related orphan receptor gamma (ROR-gamma) signaling pathway - cell viability counter screen (AID 720652; active means well fitted curve in the direction sought with a large enough effect in the repeat runs; an effect the other way counts as inactive or inconclusive;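 further: CHO reporter cells with doxycycline-induced ROR-gamma expression; compound exposure lasted 16 hr before ATP read; on the % scale 0 is the no-effect control and ±100 the full control effect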). The method, boiled down:
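CHO RORE-LUC/TET-ROR line, 1,000 cells/well, 37 C 5% CO2 5 hr; cpd or DMSO + doxycycline induction, 16 hr. CellTiter-Glo, 30 min RT, luminescence = ATP content.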

Assay [6] can be described thus: qHTS assay for small molecule agonists of the antioxidant response element (ARE) signaling pathway measured by Nrf2-dependant transcriptional activity - cell viability counter screen (AID 720653; active means well fitted curve in the direction sought with a large enough effect in the repeat runs; an effect the other way counts as inactive or inconclusive; further: on the % scale 0 is the no-effect control and ±100 the full control effect). The conditions noted are these: ARE-bla HepG2 viability, CellTiter-Glo ATP luminescence, 16 h; stronger effect = lower value. The method, boiled down:
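ARE-bla HepG2 cells treated with compounds for 16 h at 37C; this counter screen measures viability as intracellular ATP by CellTiter-Glo luminescence after 30 min at room temperature.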

In assay [7] the target is T1, Hexokinase-4 (Homo sapiens) + Glucokinase regulatory protein (Homo sapiens) (UniProt P35557+Q14397). The assay is described as follows: qHTS assay for inhibitors of recombinant human GCK-GKRP interaction: Diaphorase-coupled assay (AID 743205). The method, boiled down: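 25 mM Hepes pH 7.6, 5 mM glucose, 0.4 mM ATP, 4 U/ml G6PDH; 10 nM each GST-GCK/FLAG-GKRP. Kinetic fluorescence read, 1/min × 30 min. Normalized: DMSO ± enzyme = max/min.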
T1 sequence (P35557 whole entry, looked up): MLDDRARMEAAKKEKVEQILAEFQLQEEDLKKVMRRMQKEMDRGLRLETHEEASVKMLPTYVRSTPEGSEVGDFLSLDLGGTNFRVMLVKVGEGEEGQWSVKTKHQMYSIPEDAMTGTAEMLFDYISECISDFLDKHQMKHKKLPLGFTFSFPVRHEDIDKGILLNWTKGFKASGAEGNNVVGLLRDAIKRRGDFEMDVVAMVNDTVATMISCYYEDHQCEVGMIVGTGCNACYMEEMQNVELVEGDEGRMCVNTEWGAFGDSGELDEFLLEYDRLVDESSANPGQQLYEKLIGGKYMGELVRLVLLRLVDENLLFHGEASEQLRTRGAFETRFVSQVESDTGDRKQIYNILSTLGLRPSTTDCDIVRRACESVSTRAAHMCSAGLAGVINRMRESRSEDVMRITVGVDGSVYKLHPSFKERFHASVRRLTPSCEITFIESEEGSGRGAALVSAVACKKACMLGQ
T1 sequence (Q14397 whole entry, looked up): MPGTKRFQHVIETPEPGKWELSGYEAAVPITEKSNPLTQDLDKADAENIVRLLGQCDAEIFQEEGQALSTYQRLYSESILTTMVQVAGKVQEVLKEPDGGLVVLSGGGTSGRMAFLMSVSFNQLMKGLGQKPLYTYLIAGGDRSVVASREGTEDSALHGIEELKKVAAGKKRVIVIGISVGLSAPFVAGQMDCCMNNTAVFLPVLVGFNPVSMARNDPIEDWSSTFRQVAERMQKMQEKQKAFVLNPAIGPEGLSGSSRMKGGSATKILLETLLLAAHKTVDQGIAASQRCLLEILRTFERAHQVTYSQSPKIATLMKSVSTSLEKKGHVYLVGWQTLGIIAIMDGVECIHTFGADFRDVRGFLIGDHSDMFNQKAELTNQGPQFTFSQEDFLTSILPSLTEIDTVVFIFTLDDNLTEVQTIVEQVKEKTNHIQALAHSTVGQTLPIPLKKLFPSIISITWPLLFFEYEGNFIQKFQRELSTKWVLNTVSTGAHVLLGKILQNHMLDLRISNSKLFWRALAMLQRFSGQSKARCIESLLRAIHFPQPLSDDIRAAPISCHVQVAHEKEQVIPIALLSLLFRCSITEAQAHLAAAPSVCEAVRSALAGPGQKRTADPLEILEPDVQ

Assay [8] has as its target T1, Hexokinase-4 (Homo sapiens) + Glucokinase regulatory protein (Homo sapiens). The experiment in a line: qHTS assay for inhibitors of recombinant human GCK-GKRP interaction: HTRF assay (AID 743207).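 Further: 0% = DMSO with GCK present and -100% = DMSO wells lacking GCK.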 In short, it runs like this: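 5 nM GST-GCK + 5 nM FLAG-GKRP + 2 uM S6P, pH 7.1 buffer (25 mM Hepes, 2 mM MgCl2, 25 mM KCl, 1 mM DTT, Tween/BSA); pin-transferred cpd; anti-FLAG XL665/anti-GST K; 60 min RT; HTRF.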

Assay [9] in a line: qHTS assay for cell viability of HEK293 cells (AID 743288). Further: on the % scale 0 is the no-effect control and ±100 the full control effect; nearly all actives have a fitted effect of over 50% in size. The conditions noted are these: ATP luminescence (CellTiter-Glo), 18 h; max response: stronger effect = lower value. In short, it runs like this: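 Viable-cell counts were inferred from luciferase-based ATP content in HEK293 cells seeded at 2,000/well, pre-incubated ≥5 h, then dosed with DMSO-solubilised compounds for 18 h at 37 C.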

A short description of assay [10]: qHTS assay for cell viability of the p53RE-bla HCT-116 cell line (AID 743292). Further: on the % scale 0 is the no-effect control and ±100 the full control effect; nearly all actives have a fitted effect of over 55% in size. The method, boiled down:
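Compound-exposed HCT-116 (p53RE-bla) cells, 4,000 per well, were kept 16 h at 37 C following a 5 h preincubation. Cell number was estimated from total ATP by CellTiter-Glo luminescence read after 30 min at room temperature.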

Assay [11] is described as follows: qHTS Assay for Identifying Gametocytocidal Compounds (AID 743244). Further: potency means the concentration at half of the fitted maximal effect.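 On max response: on the % scale 0 is the no-effect control and ±100 the full control effect; actives lower the fluorescent signal which means gametocytes are killed.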 The conditions noted are these: P. falciparum 3D7 stage III-V gametocytes, alamarBlue, 72 h; max response: stronger effect = lower value. The method, boiled down: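 P. falciparum 3D7 stage III–V gametocytes (20,000 cells/well) were exposed to compounds for 72 h at 37 °C, 5% CO2. AlamarBlue was then added for 24 h; decreased resorufin fluorescence (Ex 525/Em 598 nm) indicated loss of viability.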

Assay [12] is described as follows: qHTS profiling for inhibitors of Plasmodium falciparum (3D7) proliferation (AID 743322; call rule not given here;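 further: infected erythrocytes exposed to compound for 72 h before lysis; 100% = DMSO vehicle wells and 0% = 0.29 µM artemisinin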). The conditions noted are these: P. falciparum 3D7 proliferation; at 28.7 µM (top of the series) unless noted. In short, it runs like this:
(§1)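 Parasite DNA was quantified by SYBR Green I fluorescence (ex 485, em 535 nm) after overnight lysis in saponin/Triton buffer at room temperature. Cultures at 0.3% parasitemia and 2.5% hematocrit were first exposed to compound for 72 h at 37 C; signals were normalised to artemisinin (0.29 uM) and vehicle wells.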

A short description of assay [13]: qHTS profiling for inhibitors of Plasmodium falciparum (DD2) proliferation (AID 743323; call rule not given here). The conditions noted are these: lower = more inhibition; at 28.7 µM (top of the series) unless noted. The method, boiled down:
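SYBR Green fluorescence (ex 485, em 535 nm) of lysed cultures gives parasite DNA content; wells normalized to artemisinin (0.29 uM) and DMSO controls. Infected red cells: 0.3% parasitemia, 2.5% hematocrit, 72 h, 37 C.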

Assay [14] in a line: qHTS profiling for inhibitors of Plasmodium falciparum (HB3) proliferation (AID 743324).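 Further: 100% = DMSO vehicle wells and 0% = artemisinin-treated control wells.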 The conditions noted are these: Plasmodium falciparum HB3 blood-stage proliferation; at 28.7 µM (top of the series) unless noted. In short, it runs like this:
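SYBR Green fluorescence (485 ex/535 em) of lysed cultures, incubated overnight at room temperature in the dark, quantifies parasite DNA. Infected erythrocytes at 0.3% parasitemia and 2.5% hematocrit were exposed 72 h; values normalized to DMSO and 0.29 uM artemisinin controls.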

Assay [15] can be described thus: qHTS profiling of the MIPE4 collection as inhibitors of Plasmodium falciparum (3D7) proliferation (AID 743344; call rule not given here;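 further: scaled between DMSO vehicle wells and 0.29 µM artemisinin as full inhibition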). The conditions noted are these: P. falciparum 3D7 in erythrocytes, SYBR Green DNA fluorescence, 72 h; at 28.5 µM (top of the series) unless noted. The method, boiled down: as §1
The nature of assay [16]: qHTS profiling of the MIPE4 collection as inhibitors of Plasmodium falciparum (DD2) proliferation (AID 743345; call rule not given here). The conditions noted are these: P. falciparum Dd2 in erythrocytes, SYBR Green DNA, 72 h; at 28.5 µM (top of the series) unless noted. In short, it runs like this:
as §1

Assay [17] is described as follows: qHTS profiling of the MIPE4 collection as inhibitors of Plasmodium falciparum (DD2) proliferation (Rep 2) (AID 743346; call rule not given here). The conditions noted are these: P. falciparum Dd2 in erythrocytes, SYBR Green DNA, 72 h; at 28.5 µM (top of the series) unless noted. The method, boiled down:
as §1

Assay [18] in a line: qHTS profiling of the MIPE4 collection as inhibitors of Plasmodium falciparum (HB3) proliferation (AID 743347; call rule not given here;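 further: plate controls were DMSO vehicle wells for no effect and artemisinin wells for full effect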). The conditions noted are these: P. falciparum HB3 in erythrocytes, SYBR Green DNA, 72 h; at 28.5 µM (top of the series) unless noted. The method, boiled down: as §1
For assay [19], the target named is Arylsulfatase A (Homo sapiens) (UniProt P15289). The experiment in a line: qHTS screen for enhancers of Arylsulfatase A (ASA1): LOPAC Validation Assay (AID 720538). Further: 0% is about no effect. The conditions noted are these: outcome: dose series up to 57.5 µM. In short, it runs like this:
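MLD patient fibroblasts (SV40, ASA-I179S), 1536-well; adhere 6 hrs; cpd 48h, 37 degree C, 5% CO2; pNCS 0.5mM final in lysis buffer, 14h RT; stop 1N NaOH final; fluor. Ex525/Em598.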

Assay [20] deals with T1, Hexokinase-4 (Homo sapiens) + Glucokinase regulatory protein (Homo sapiens). The assay is described as follows: qHTS assay for inhibitors of recombinant human GCK-GKRP interaction: ADP-Glo assay (AID 743206).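 Further: plate controls were DMSO plus enzyme for no effect and no enzyme for full effect.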 In short, it runs like this: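 Pin-transferred compounds meet a 15 nM GST-GCK/15 nM FLAG-GKRP/2 uM S6P mix (dispense concentrations). ATP is then added to 0.4 mM final with 5 mM glucose, and the reaction runs 60 min at room temperature. ADP is quantified luminescently.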

Sequence of Arylsulfatase A (Homo sapiens) (P15289 whole entry, looked up): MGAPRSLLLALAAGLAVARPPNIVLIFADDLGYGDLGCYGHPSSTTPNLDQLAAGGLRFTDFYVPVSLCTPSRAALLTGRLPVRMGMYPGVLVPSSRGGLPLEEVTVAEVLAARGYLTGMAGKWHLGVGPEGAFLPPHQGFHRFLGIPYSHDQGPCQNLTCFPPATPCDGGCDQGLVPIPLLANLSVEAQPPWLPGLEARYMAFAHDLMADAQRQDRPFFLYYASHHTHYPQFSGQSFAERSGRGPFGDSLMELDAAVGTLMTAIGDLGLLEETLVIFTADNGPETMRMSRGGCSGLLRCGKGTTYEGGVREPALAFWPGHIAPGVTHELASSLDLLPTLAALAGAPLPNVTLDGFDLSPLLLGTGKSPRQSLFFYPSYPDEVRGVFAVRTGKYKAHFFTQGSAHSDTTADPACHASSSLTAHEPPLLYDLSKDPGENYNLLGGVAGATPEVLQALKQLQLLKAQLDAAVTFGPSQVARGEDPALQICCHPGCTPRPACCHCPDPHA

Consider `NC(N)=NC(=O)c1nc(Cl)c(N)nc1N`, for which the result in assay [1], in assay [3], in [4], in [5], in assay [7] and in [8] was inactive. Besides, the Potency result in [2] and in assay [10] was “inactive” each time. The max response was -15% (inactive) in assay [6] and -10.2% (inactive) in assay [9].
On to `Cc1ccc2c(c1)C(=O)[C@@]1(O)CCN(c3ccccc3)C1=N2`, for which, in assay [11], the max response is -1.35% (inactive). The remaining parasite growth % (stronger effect = lower value) in assay [12] worked out at 104%. Besides, the activity, percent of control in assay [13] is 112%. For the same molecule, the remaining proliferation (% of control), lower = more inhibition in [14] was found to be 36.1%.
On to `Nc1nc2ccc(OC(F)(F)F)cc2s1`, for which the molecule was called inactive in assay [1], in assay [7] and in [8]. Also, the Potency entry in [2] was “inactive”. Moreover, the max response in assay [11] is 5.46% (inactive) and 13.2% (inactive). For the same molecule, the remaining parasite growth % (stronger effect = lower value) in assay [12] turned out to be 105%. Moreover, the activity, percent of control in assay [13] is 105%. Further, the parasite growth, % of DMSO control in assay [15] stood at 7.34%. In [16], the parasite growth remaining, % of DMSO control (lower = more inhibition) was 7.7%. In addition, the parasite growth, % of control (lower = inhibition) in assay [17] was 33.2%. For the same molecule, the growth, % of control in [18] was 7.48%.
For `CC[C@H](Nc1ncnc2nc[nH]c12)c1nc2cccc(F)c2c(=O)n1-c1ccccc1`, in [11], the max response was 14.6% (inactive).
For `Cc1ccc(N(CC2=NCCN2)c2cccc(O)c2)cc1`, the molecule was classed as inactive in [1], in [3], in [7] and in assay [8]. Further, the Potency entry in assay [2] is “inactive”. In addition, the max response in assay [11] is 9.03% (inactive). The molecule also registered a parasite growth, % of DMSO control in assay [15] of 69.6%. For the same molecule, in assay [16], the parasite growth remaining, % of DMSO control (lower = more inhibition) is 92.8%. The molecule also registered a parasite growth, % of control (lower = inhibition) in assay [17] of 57%.
On to `Cc1cc(-c2nnc3n2CCCCC3)c(C)n1-c1ccc(F)cc1`, for which, in [11], the Potency was 18.7 µM (active). Besides, the remaining parasite growth % (stronger effect = lower value) in assay [12] worked out at 7.99%. Further, the activity, percent of control in assay [13] worked out at 9.31%. The same molecule registered a remaining proliferation (% of control), lower = more inhibition in [14] of 0.91%.
`N[C@@H]1CONC1=O`: the result in [19], in assay [7], in assay [20] and in assay [8] was inactive. Moreover, in assay [11], the max response is 2.44% (inactive) and 21.1% (inactive). For the same molecule, the parasite growth, % of DMSO control in assay [15] is 398%. In [16], the parasite growth remaining, % of DMSO control (lower = more inhibition) worked out at 120%. The same molecule displayed a parasite growth, % of control (lower = inhibition) in [17] of 80.9%. In [18], this molecule gave a growth, % of control of 650%.
